Reference: PubChem BioAssay AID2017 (National Center for Advancing Translational Sciences (NCATS), 2009)
Results filed as inconclusive are left out. Activity calls are given as the source filed them. Calls follow the shape of the dose curve; as a rule, active = well fitted curve in the direction sought with a large enough effect; inconclusive = small, poorly fitted or top-dose-only effect, or another doubt; inactive = no such curve, though single readings can be large or run the other way.

Tested on: 4-diphosphocytidyl-2-C-methyl-D-erythritol kinase IspE (bacterial, species not stated)
Assay: Confirmatory Assay for Inhibitors of Human Galactokinase (GALK): CDP-Me assay counterscreen
Details: ATP depletion, Kinase-Glo luminescence; series mostly up to 115 µM
Summary of the method: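 Luminescent read-out of ATP remaining (Kinase-Glo Plus) after 1 h at room temperature. Reaction: 0.25 ug/mL CDP-Me kinase, ATP 15 uM, CDP-ME 30 uM, HEPES pH8.0 buffer containing MgCl2, KCl, DTT and BSA.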

| Compound | outcome |
| --- | --- |
| COCCCn1c(N)c(C(=O)NCc2ccco2)c2nc3ccccc3nc21 | inactive |
| O=C1NC(=S)N(Cc2ccco2)C(=O)/C1=C\c1cccs1 | inactive |
